Structures are written as SMILES. The source made the active and inactive calls.

Assay [1] in a line: optical density shifts of acrAB sulA E. coli – strain DRC41, OD650, 48 h, E. coli filamentation inducer project, primary screen (AID 1152).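 Also: E. coli MC1000 strain DRC41 lacking acrAB efflux pump and sulA.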 Particulars: higher = more signal, called active from +8 up or from −8 down.
Assay [2] in a line: probe aLefty1 binding on compound microarray – biochemical, small-molecule microarray, 635/667 nm fluorescence, primary screen (AID 1153).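 Also: score merges spot fluorescence with signal-to-noise ratio from the scanned slide images.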 Particulars: higher = more signal.
The nature of assay [3]: plasmodial surface anion channel blockers, osmotic lysis – cell-based, P. falciparum Indochina, OD700, 1 h, primary screen (AID 1154). Particulars: P. falciparum Indochina infected RBC osmotic lysis, higher = more signal, called active from +8 up or from −8 down.
Assay [4] is described as follows: plasmodial surface anion channel blockers, osmotic lysis – cell-based, P. falciparum Indochina, OD700, 2 h, primary screen (AID 1155).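 Also: lysis reports solute entry through the parasite surface anion channel PSAC.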 The following applies: P. falciparum Indochina infected erythrocytes, higher = more signal, called active from +8 up or from −8 down.
Assay [5] can be described thus: changes in parasitized red cell lysis, either direction – P. falciparum Indochina, OD700, 3 h, PSAC antagonist project, primary screen (AID 1156). The following applies: P. falciparum-infected erythrocytes, osmotic lysis, higher = more signal, called active from +8 up or from −8 down.
Assay [6] can be described thus: plasmodial surface anion channel blockers, osmotic lysis – cell-based, P. falciparum Indochina, OD700, 18 h, primary screen (AID 1157). Particulars: P. falciparum Indochina infected erythrocytes, osmotic lysis OD700, 18 h; higher = more signal, called active from +8 up or from −8 down.
Assay [7] is described as follows: S6 kinase pathway phospho-S6 level changes – cell-based, A549, cytoblot, luminescence, serum-stimulated, primary screen (AID 1158).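 Also: serum-stimulated A549 lung adenocarcinoma cells; signal is phosphorylated S6 detected by cytoblot immunostaining with HRP secondary.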 Particulars: 5 h, higher = more signal.
Assay [8] concerns the target NADPH oxidase 2 (Homo sapiens) (UniProt P04839). The assay can be described thus: compounds shifting NOX2 Amplex Red fluorescence – cell-based, HEK293-NOX2, PMA-stimulated, NOX inhibitor project, primary screen (AID 1159). Also: test concentration not given here. Particulars: 45 min, higher = more signal, called active from +8 up or from −8 down.
Assay [9] deals with NADPH oxidase 4 (Homo sapiens) (UniProt Q9NPH5). The assay can be described thus: compounds shifting NOX4 Amplex Red fluorescence – cell-based, HEK293-NOX4, tetracycline-induced, NOX inhibitor project, primary screen (AID 1160). The following applies: HEK293-NOX4, Amplex Red H2O2 fluorescence, 45 min; higher = more signal, called active from +8 up or from −8 down.
For assay [10], the target named is NADPH oxidase 5 (Homo sapiens) (UniProt Q96PH1). The assay can be described thus: compounds shifting NOX5 Amplex Red fluorescence – cell-based, HEK293-NOX5, NOX inhibitor project, primary screen (AID 1161). The following applies: HEK293-NOX5, ionomycin, 45 min, higher = more signal.
NADPH oxidase 5 (Homo sapiens), sequence (Q96PH1 whole entry, looked up): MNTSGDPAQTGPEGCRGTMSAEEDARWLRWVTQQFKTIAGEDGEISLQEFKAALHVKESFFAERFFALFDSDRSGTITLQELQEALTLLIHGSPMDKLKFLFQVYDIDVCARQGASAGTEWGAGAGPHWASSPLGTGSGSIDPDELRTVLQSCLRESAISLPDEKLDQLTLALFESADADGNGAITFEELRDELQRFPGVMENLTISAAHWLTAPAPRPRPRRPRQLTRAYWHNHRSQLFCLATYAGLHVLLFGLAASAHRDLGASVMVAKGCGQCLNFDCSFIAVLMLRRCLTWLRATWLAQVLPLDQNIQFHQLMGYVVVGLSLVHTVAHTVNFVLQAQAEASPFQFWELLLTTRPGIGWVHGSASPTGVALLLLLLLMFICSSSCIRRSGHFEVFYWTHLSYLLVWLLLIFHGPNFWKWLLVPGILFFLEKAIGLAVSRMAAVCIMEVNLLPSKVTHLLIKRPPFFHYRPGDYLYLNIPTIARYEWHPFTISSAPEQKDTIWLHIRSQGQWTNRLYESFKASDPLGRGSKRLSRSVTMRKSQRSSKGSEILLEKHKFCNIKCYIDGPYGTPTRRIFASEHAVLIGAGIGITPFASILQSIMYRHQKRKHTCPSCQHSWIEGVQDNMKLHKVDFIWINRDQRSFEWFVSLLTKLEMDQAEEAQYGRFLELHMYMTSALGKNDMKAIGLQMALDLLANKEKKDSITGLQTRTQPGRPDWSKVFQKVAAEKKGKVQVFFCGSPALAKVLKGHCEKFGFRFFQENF

NADPH oxidase 4 (Homo sapiens), sequence (Q9NPH5 whole entry, looked up): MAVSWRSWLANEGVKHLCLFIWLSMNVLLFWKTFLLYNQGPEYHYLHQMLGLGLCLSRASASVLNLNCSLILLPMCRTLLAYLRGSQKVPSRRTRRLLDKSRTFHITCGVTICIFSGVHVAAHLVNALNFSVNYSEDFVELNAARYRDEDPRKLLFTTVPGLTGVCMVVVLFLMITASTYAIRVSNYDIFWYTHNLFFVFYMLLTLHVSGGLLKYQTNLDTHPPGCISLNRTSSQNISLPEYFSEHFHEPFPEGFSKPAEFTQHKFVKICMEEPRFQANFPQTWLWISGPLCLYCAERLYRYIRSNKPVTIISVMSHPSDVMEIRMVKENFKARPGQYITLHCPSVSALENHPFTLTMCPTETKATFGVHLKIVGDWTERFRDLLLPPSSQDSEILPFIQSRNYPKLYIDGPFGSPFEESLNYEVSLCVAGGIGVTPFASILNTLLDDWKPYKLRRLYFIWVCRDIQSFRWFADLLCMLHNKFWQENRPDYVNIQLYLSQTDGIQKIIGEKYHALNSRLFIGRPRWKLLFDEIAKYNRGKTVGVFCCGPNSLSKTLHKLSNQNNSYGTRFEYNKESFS
NADPH oxidase 2 (Homo sapiens), sequence (P04839 whole entry, looked up): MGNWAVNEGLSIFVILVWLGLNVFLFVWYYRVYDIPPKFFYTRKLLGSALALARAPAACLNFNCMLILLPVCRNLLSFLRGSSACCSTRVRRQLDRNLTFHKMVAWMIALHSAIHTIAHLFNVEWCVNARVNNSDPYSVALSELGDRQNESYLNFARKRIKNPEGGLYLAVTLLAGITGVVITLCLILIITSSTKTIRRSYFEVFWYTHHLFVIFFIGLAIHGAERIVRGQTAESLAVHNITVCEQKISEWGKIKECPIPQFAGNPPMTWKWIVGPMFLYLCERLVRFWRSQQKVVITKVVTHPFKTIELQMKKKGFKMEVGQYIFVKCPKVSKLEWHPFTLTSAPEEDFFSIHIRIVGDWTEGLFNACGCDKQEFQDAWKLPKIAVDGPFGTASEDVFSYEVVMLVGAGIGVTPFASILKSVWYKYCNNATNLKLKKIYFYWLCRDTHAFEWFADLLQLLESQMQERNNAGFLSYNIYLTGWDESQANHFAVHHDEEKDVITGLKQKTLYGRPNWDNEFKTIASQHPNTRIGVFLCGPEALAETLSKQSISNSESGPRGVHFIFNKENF

As to `CC(C)OC(=O)C=C1C[C@@H](c2ccc(C(F)(F)F)cc2)O[C@@H](c2ccc(C(F)(F)F)cc2)O1`, the z-score in [1] is 0.609 (inactive); in assay [3] it was 2.79 (inactive); in assay [4], -0.301 (inactive); in assay [5], -0.101 (inactive); in assay [6], -1.05 (inactive); in [7], 0.569. Further, the z-score in [8] was 0.283 (inactive); in assay [9], -0.175 (inactive); in assay [10] it was -0.0582. This compound returned a composite z-score in assay [2] of -0.0954.

Regarding `O=C(NCC(F)(F)F)[C@@H]1c2ccccc2C(=O)N(Cc2cc(F)cc(C(F)(F)F)c2)[C@H]1c1ccc(CO)cc1`, the z-score is 0.319 (inactive) in assay [1]; 1.71 (inactive) in assay [3]; -0.0966 (inactive) in [4]; 1.24 (inactive) in [5]; 0.449 (inactive) in assay [6]; 0.286 in [7]. Further, the z-score in assay [8] is 0.898 (inactive); in [9], -1.68 (inactive); in assay [10], -1.17. In assay [2], the composite z-score was 0.0494.

For the compound `CN(C)CCCCNC(=O)[C@@H]1C[C@@H]2C(=O)N[C@@H](Cc3ccccc3)C(=O)N2[C@@H]1c1cccc(OCCO)c1`, the z-score was 2.93 (inactive) in [1]; 7.44 (inactive) in [3]; -0.16 (inactive) in assay [4]; -1.84 (inactive) in assay [5]; -1.29 (inactive) in [6]; 0.602 in [7]. Besides, the results for the z-score in [8], in assay [9] and in assay [10] were 0.767 (inactive), 0.74 (inactive) and 1.55, respectively. This compound also registered a composite z-score in [2] of 0.243.

As to `Cc1cc(C)cc(N2C(=O)CSC2c2cccc([N+](=O)[O-])c2)c1` (stereo not given), the z-score is 0.421 (inactive) in [1]; 0.385 (inactive) in [3]; -0.414 (inactive) in assay [4]; 0.652 (inactive) in assay [5]; -0.237 (inactive) in [6]; -0.261 in assay [7]. Besides, the z-score in [8] is -1.02 (inactive); in assay [9], -0.364 (inactive); in assay [10], 0.483. For the same compound, the composite z-score in assay [2] was -0.0046.

Turning to `CCCC[C@@H]1C[C@H]1[C@@H](NC(=O)c1ccccc1)c1ccc(C(F)(F)F)cc1`, the z-score is -0.903 (inactive) in [1]; -0.512 (inactive) in assay [3]; 0.0991 (inactive) in [4]; 0.162 (inactive) in assay [5]; 0.739 (inactive) in assay [6]; -0.295 in assay [7]. Moreover, the z-score was -0.3 (inactive) in assay [8], -0.742 (inactive) in [9] and 0.689 in [10]. Besides, the composite z-score in assay [2] is 0.361.

`Cc1ccccc1C(O)C1C=CC2C(=O)N(C)C(=O)C2N1N(c1ccccc1)c1ccccc1` (stereo not given): the z-score is -0.402 (inactive) in [1]; 3.21 (inactive) in assay [3]; 1.71 (inactive) in assay [4]; 0.625 (inactive) in assay [5]; 1.25 (inactive) in assay [6]; -0.877 in assay [7]. Further, the figures for the z-score in [8], in [9] and in assay [10] were 0.888 (inactive), 0.0569 (inactive) and -0.125, respectively. This compound yielded a composite z-score in assay [2] of 0.998.

Regarding `CCOC(=O)c1ccc(NC(=O)O[C@H]2[C@H](OC(=O)Nc3ccc4c(c3)OCO4)[C@H](OC(=O)Nc3ccc4c(c3)OCO4)[C@@H](OC)O[C@@H]2CO)cc1`, the z-score was -0.351 (inactive) in assay [1]; 23.4 (active) in assay [3]; 6.99 (inactive) in assay [4]; 0.726 (inactive) in [5]; 1.55 (inactive) in assay [6]; -0.535 in assay [7]. Also, the figures for the z-score in [8], in assay [9] and in assay [10] were -0.984 (inactive), -0.54 (inactive) and -1.28, respectively. Further, the composite z-score in [2] was determined as 0.408.

Consider `CN1C(=O)C2C=CC(C(O)c3ccc(F)cc3)N(Nc3ccccc3)C2C1=O` (stereo not given), for which the z-score in assay [1] is -1.69 (inactive); in [3], 1.24 (inactive); in assay [4] it was 1.05 (inactive); in assay [5] it was 1.45 (inactive); in assay [6], 0.582 (inactive); in assay [7], -0.85. In addition, the z-score was -1.41 (inactive) in assay [8], -3.79 (inactive) in assay [9] and -3.17 in assay [10]. This compound also showed a composite z-score in assay [2] of 0.0711.

In the case of `COC(=O)c1c(CC[C@@H](CO)NC(=O)N[C@H](Cn2cc(C3(O)CCCCC3)nn2)C(C)C)oc(C(C)=O)c1C(=O)OC`, the z-score in assay [1] was 1.51 (inactive); in assay [3], 1.45 (inactive); in assay [4], -0.141 (inactive); in assay [5] it was 1.02 (inactive); in assay [6] it was -0.152 (inactive); in assay [7], 2.22. Also, the values for the z-score in assay [8], in assay [9] and in [10] were -3.25 (inactive), -0.839 (inactive) and 0.655, respectively. The compound further gave a composite z-score in [2] of 0.102.

`COc1cc2c(cc1OC)CN(C(=O)[C@@H]1[C@H]3C(=O)O[C@H](c4ccccc4)[C@H](c4ccccc4)N3[C@H](c3ccc(OCCO)cc3)[C@@]13C(=O)Nc1ccccc13)CC2`: the z-score in [1] was 0.547 (inactive); in assay [3], 5.29 (inactive); in assay [4] it was 2.11 (inactive); in assay [5] it was 1.06 (inactive); in assay [6] it was 0.956 (inactive); in assay [7] it was -0.0621. The z-score in assay [8] is 0.799 (inactive); in assay [9], 0.837 (inactive); in assay [10], 1.03. For the same compound, the composite z-score in assay [2] was 0.534.

For `COC(=O)c1c(CC[C@@H](CO)NC(=O)N2CCC[C@H]2Cn2cc(Cc3ccccc3)nn2)oc(C(C)=O)c1C(=O)OC`, the z-score in assay [1] is -0.195 (inactive); in [3], 0.133 (inactive); in assay [4], 0.258 (inactive); in assay [5], 0.876 (inactive); in assay [6], -0.033 (inactive); in assay [7] it was 0.567. Also, the z-score in assay [8] was -1.79 (inactive); in assay [9] it was -0.894 (inactive); in assay [10], -1.85. For the same compound, in [2], the composite z-score is -0.177.

Turning to `O=C1O[C@H](c2ccccc2)[C@H](c2ccccc2)N2[C@H]1[C@@H](C(=O)NC[C@H](O)c1ccccc1)[C@]1(C(=O)Nc3ccc(C#CCCO)cc31)[C@H]2c1ccc(OCCO)cc1`, the z-score is 0.0129 (inactive) in [1]; 3.5 (inactive) in assay [3]; 1.19 (inactive) in assay [4]; 0.123 (inactive) in assay [5]; 0.663 (inactive) in assay [6]; -0.268 in [7]. Also, the z-score in [8] was 1.16 (inactive); in assay [9], 0.861 (inactive); in assay [10], 0.275. This compound also gave a composite z-score in [2] of 0.138.

`Cc1ccc(S[C@]2(C(=O)NCC(F)(F)F)CC(=O)N(C3CCCCC3)[C@@H]2c2ccc(CO)cc2I)cc1`: the z-score in assay [1] was 0.439 (inactive); in [3], 4.35 (inactive); in [4], 1.29 (inactive); in assay [5] it was -0.178 (inactive); in assay [6] it was 0.524 (inactive); in assay [7] it was -0.283. For the same compound, the z-score in [8] was 1.04 (inactive); in assay [9] it was 0.661 (inactive); in [10], 2.07. Also, the composite z-score in assay [2] is -0.0879.
